# Experimental data as given in PubChem BioAssay (NCATS).
# Records with an inconclusive call do not appear. Entries that show only a call come without a potency. The source made the active and inactive calls. Unless noted, calls follow the shape of the dose curve; as a rule, active = well fitted curve in the direction sought with a large enough effect; inconclusive = small, poorly fitted or top-dose-only effect, or another doubt; inactive = no such curve, though single readings can be large; an effect the other way counts as inactive or inconclusive.
# Assays:
# [1] = Validation of Assay for Modulators of Lamin A Splicing (AID 1459; active = well fitted curve in the direction sought with a large enough effect in the signal ratio; the % refers to the signal ratio;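 also: cells exposed to compound for two days before reading; ratio rise marks activators and ratio drop marks inhibitors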)
# Summary of the method: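 S3 HeLa cells stably expressing a lamin A-EGFP splicing minigene and DsRed2 were seeded at 600 cells/well in Opti-MEM with 2% FBS, pin-dosed, and incubated 48 hrs at 37 °C, 5% CO2. Laser-scanning cytometry (488 nm) gave GFP/RFP total intensity ratio.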
# [2] = target: DNA repair nuclease/redox regulator APEX1 (Homo sapiens) (UniProt P27695); test: qHTS Validation Assay for Inhibitors of the Human Apurinic/apyrimidinic Endonuclease 1 (APE1) (AID 1705;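 also: TAMRA fluorescence gain over two minutes as APE1 cuts a quenched THF abasic duplex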)
# DNA repair nuclease/redox regulator APEX1 (Homo sapiens), sequence (P27695 whole entry, looked up): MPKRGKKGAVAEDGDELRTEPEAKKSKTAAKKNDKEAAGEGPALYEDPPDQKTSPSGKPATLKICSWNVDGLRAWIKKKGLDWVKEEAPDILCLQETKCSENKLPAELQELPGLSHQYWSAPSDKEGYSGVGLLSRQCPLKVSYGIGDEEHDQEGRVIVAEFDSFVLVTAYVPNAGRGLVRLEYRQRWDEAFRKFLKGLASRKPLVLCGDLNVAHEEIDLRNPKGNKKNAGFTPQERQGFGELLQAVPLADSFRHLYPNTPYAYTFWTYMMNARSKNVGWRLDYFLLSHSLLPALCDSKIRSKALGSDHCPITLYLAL
# Summary of the method: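 Human APE1 was preincubated with compound for 15 min at room temperature, then 50 nM (final) THF-abasic double-stranded DNA substrate bearing 5'-TAMRA and 3'-BHQ-2 was added. Incision-driven fluorescence rise (ex 525/em 598 nm) was read kinetically.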
# [3] = target: Endonuclease 4 (Escherichia coli (strain K12)) (UniProt P0A6C1); test: Counterscreen for APE1 Inhibitors: qHTS Validation Assay for Inhibitors of Endonuclease IV (AID 1708)
# Summary of the method: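 Enzymatic AP-site incision assay using a double-stranded THF substrate labelled with TAMRA and BHQ-2; released fluorescence signals activity. Enzyme 2 nM, substrate 50 nM, 15 min compound preincubation.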
# [4] = target: ATP-dependent DNA helicase Q1 (Homo sapiens) (UniProt P46063); test: qHTS Validation Assay for Inhibitors of RecQ-Like Dna Helicase 1 (RECQ1) (AID 2353)
# ATP-dependent DNA helicase Q1 (Homo sapiens), sequence (P46063 whole entry, looked up): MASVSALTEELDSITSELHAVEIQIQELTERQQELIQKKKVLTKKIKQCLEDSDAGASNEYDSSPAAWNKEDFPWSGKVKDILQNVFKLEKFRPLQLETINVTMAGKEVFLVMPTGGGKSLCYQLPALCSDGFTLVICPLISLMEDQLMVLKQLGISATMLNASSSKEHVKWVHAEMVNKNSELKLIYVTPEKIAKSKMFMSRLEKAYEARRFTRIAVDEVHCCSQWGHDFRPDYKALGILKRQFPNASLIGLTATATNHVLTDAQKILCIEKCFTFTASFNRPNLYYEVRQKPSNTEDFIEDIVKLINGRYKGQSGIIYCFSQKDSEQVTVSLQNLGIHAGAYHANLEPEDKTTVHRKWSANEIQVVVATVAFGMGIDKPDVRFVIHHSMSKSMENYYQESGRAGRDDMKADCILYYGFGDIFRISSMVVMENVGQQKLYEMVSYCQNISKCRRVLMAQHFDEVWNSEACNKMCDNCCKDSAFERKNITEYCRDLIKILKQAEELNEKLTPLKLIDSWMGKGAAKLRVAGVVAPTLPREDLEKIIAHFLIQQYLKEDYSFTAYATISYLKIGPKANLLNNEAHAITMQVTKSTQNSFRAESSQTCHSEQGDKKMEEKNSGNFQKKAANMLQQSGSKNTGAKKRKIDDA
# Summary of the method: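 50 nM RECQ1T1 preincubated 15 min with compound in Tris pH 8.0 buffer with MgCl2, DTT, Tween-20 and 2.5 ug/ml poly(dI-dC); started with 200 nM TAMRA/BHQ-2 forked duplex and 2 mM ATP. Unwinding read as fluorescence (525/598 nm), two reads 2 h apart.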
# [5] = Cytometric Cell-Based qHTS for Inhibitors of the mTORC1 Signaling Pathway in MEF (Tsc2-/-, p53-/-) Cells (AID 2660);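 also: Tsc2 and p53 null MEFs carrying empty vector with compound for 24 h; percent of cells above a phospho-rpS6 to PI ratio cutoff in each well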
# Summary of the method: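 Readout: Alexa-488 phospho-rpS6 (Ser235/236) intensity divided by PI intensity, thresholded against 7.5 nM rapamycin wells and reported as % positive cells. PI cell count served as the viability measure. Compound exposure was 24 hrs at 37 degree Celsius.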
# [6] = High Content Imaging Cell-Based qHTS for Inhibitors of the mTORC1 Signaling Pathway in MEF (Tsc2-/-, p53-/-) Cells (AID 2666); settings: at 38.3 µM (top of the series);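 also: percent of cells scored positive for phospho-rpS6 Ser235/236 immunostaining by imaging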
# Summary of the method: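 Cells were plated, dosed with compound after 24 hrs, and incubated another 24 hrs at 37 degree Celsius. Fixed cells were immunostained for phospho-rpS6 Ser235/236 and counterstained, and the normalized signal was scored as % active cells against rapamycin and DMSO controls.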
# [7] = High Content Imaging Cell-Based qHTS for Inhibitors of the mTORC1 Signaling Pathway in MEF Cells (AID 2667);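 also: Tsc2-/- p53-/- MEFs stably re-expressing wild-type Tsc2 exposed 24 h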
# Summary of the method: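 Immunofluorescence for rpS6 phosphorylation in MEFs of Tsc2-/-, p53-/- background rescued with WT Tsc2. Compound exposure lasted 24 hrs. Inhibition was scored against rapamycin-treated control wells.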
# [8] = Validation screen for small molecules that induce DNA re-replication in MCF 10A normal breast cells (AID 463097); also: nearly all actives have a fitted effect of over 60% in size
# Summary of the method: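 Readout: Hoechst nuclear fluorescence intensity, 405 ex / 500-530 em, by scanning plate imager; re-replication scored as increase in nuclei with elevated DNA content. Cells exposed to compound 48 hr, 37 C, 5% CO2 beforehand.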
# [9] = target: Ubiquitin carboxyl-terminal hydrolase 2 (Homo sapiens) (UniProt O75604); test: qHTS Validation Assay for Inhibitors of Ubiquitin-specific Protease USP2a Using CHOP2 as the Reporter (AID 463106)
# Summary of the method: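 10nM USP2 core + cpd, 30min RT; add 25nM Ub-CHOP2/25nM substrate; 60min RT; FI 485/531nm. Buffer Tris pH 8.0, CaCl2, BME, CHAPS. Norm. to NEM = 100% inhibition; time-zero read flags fluorescent artifacts.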
# [10] = target: Tumor susceptibility gene 101 protein (Homo sapiens) (UniProt Q99816); test: qHTS Validation Assay for Iinhibitors of HIV-1 Budding by Blocking the Interaction of PTAP/TSG101 (AID 485342; calls by dose curve)
# Tumor susceptibility gene 101 protein (Homo sapiens), sequence (Q99816 whole entry, looked up, the tested form may be a part): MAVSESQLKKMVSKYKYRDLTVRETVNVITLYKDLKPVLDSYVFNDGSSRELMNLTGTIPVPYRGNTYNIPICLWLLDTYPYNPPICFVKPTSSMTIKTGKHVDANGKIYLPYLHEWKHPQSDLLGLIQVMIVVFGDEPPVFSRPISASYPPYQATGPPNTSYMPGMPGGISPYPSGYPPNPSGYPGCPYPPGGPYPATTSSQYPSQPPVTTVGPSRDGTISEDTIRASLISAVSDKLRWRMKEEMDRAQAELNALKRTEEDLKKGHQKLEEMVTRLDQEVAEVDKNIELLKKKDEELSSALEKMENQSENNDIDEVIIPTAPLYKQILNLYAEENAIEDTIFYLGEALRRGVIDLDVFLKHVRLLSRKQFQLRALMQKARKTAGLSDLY
# Summary of the method: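 Tsg101 binding domain (10 uM final) in pH 7.5 HEPES/NaCl/Tween 20/EDTA/TCEP buffer was mixed with pin-transferred compounds, then FITC-labeled PTAP peptide (50 nM final) was added; after 20 min at r.t., fluorescence polarization was read.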
# [11] = target: Beta-2 adrenergic receptor (Homo sapiens) (UniProt P07550); test: qHTS validation assay of beta-arrestin-biased ligands of beta2-adrenergic receptor (AID 485366)
# Summary of the method: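 Tango cells (recombinant beta2-AR with recombinant beta-arrestin; recruitment releases tTA driving luciferase) were treated with compounds titrated up to 46 microM for 18 hr at 37 degrees C. Luminescence gave %Activity, and concentration-response curves were curve-classified.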
# [12] = target: Thioredoxin reductase 1, cytoplasmic (Rattus norvegicus) (UniProt O89049); test: qHTS Assay for Substrates of Mammalian Selenoprotein Thioredoxin Reductase 1 (TrxR1) (AID 488772);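 also: NADPH fluorescence in the first read after selenite addition and not the 8 min delta; a drop in NADPH fluorescence below the no-compound background marks a TrxR1 substrate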
# Thioredoxin reductase 1, cytoplasmic (Rattus norvegicus), sequence (O89049 whole entry, looked up): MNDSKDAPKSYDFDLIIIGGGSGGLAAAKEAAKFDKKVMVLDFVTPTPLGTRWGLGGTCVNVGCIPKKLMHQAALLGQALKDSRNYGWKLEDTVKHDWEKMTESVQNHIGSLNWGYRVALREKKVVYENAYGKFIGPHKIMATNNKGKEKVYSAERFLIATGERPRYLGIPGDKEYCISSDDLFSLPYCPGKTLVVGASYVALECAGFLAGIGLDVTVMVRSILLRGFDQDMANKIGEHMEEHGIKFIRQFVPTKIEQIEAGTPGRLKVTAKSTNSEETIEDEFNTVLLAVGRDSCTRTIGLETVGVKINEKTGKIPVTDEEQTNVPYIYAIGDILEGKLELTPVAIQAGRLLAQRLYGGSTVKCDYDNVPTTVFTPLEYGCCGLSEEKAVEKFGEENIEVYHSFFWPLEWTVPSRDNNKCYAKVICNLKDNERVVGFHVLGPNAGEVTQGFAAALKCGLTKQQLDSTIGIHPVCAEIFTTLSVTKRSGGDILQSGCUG
# Summary of the method: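 Quantitative HTS in Tris-HCl buffer at pH 7.5 with EDTA and Tween-20, using rat TrxR1, 400 uM NADPH and 400 uM selenite (final). A fall in initial NADPH fluorescence relative to background marked substrate behaviour.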
# [13] = target: M-phase phosphoprotein 8 (Homo sapiens) (UniProt Q99549); test: qHTS Validation Assay for Inhibitors for MPP8 Chromodomain Interactions with Methylated Histone Tails (AID 488949);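 also: AlphaScreen signal from MPP8 chromodomain bound to biotinylated H3K9me3 peptide; top concentration of the series differs between compounds; nearly all actives have a fitted effect of over 55% in size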
# Summary of the method: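 MPP8 (50 nM) was preincubated with biotinylated H3(1-18)K9me3 peptide (50 nM) in PBS pH 7.4, 0.01% Tween-20 for 30 min at room temperature, then with compounds for 30 min; binding was detected by AlphaScreen.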
# [14] = target: Chromobox protein homolog 1 (Homo sapiens) (UniProt P83916); test: qHTS Validation Assay for Inhibitors of HP1-beta Chromodomain Interactions with Methylated Histone Tails (AID 488953);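 also: loss of AlphaScreen luminescence from HP1-beta binding biotinylated H3K9me3 peptide; nearly all actives have a fitted effect of over 50% in size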
# Summary of the method: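 HP1-beta (50 nM) was preincubated 30 min at room temperature with biotinylated H3(1-18)K9me3 peptide (50 nM) in PBS pH 7.4, 0.01% Tween-20, then with compounds 30 min. AlphaScreen signal was read after streptavidin donor/nickel chelate acceptor beads (10 ug/mL final).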
# [15] = target: Thyrotropin receptor (Homo sapiens) (UniProt P16473); test: qHTS Assay for Antagonists of the Thyroid Stimulating Hormone Receptor (AID 488980)
# Summary of the method: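 HEK293 cells transfected with human TSHR, suspended in HEPES-buffered HBSS with 70 uM RO 20-1724, were treated with compounds plus TSH at EC80 (4 nM final). cAMP was measured by competitive HTRF (cryptate anti-cAMP antibody, cAMP-d2 acceptor).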
# [16] = Validation screen for small molecules that induce genotoxicity in human embryonic kidney (HEK293T) cells expressing luciferase-tagged ELG1 (AID 493106)
# Summary of the method: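 HEK293T cells expressing luciferase-tagged ELG1 were exposed to compound or DMSO vehicle for 16 hr at 37 °C, 5% CO2. Genotoxic stress raises ELG1 levels, so increased luciferase signal after ONE-Glo addition and 30 min at room temperature marks hits.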
# [17] = target: ATPase family AAA domain-containing protein 5 (Homo sapiens) (UniProt Q96QE3); test: Validation screen for small molecules that inhibit ELG1-dependent DNA repair in human embryonic kidney (HEK293T) cells expressing luciferase-tagged ELG1 (AID 493107);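 also: cells co-treated with the DNA-damaging agent 5-fluorouridine alongside compound; inhibitors lower the ELG1-luciferase luminescence signal; nearly all actives have a fitted effect of over 70% in size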
# ATPase family AAA domain-containing protein 5 (Homo sapiens), sequence (Q96QE3 whole entry, looked up, the tested form may be a part): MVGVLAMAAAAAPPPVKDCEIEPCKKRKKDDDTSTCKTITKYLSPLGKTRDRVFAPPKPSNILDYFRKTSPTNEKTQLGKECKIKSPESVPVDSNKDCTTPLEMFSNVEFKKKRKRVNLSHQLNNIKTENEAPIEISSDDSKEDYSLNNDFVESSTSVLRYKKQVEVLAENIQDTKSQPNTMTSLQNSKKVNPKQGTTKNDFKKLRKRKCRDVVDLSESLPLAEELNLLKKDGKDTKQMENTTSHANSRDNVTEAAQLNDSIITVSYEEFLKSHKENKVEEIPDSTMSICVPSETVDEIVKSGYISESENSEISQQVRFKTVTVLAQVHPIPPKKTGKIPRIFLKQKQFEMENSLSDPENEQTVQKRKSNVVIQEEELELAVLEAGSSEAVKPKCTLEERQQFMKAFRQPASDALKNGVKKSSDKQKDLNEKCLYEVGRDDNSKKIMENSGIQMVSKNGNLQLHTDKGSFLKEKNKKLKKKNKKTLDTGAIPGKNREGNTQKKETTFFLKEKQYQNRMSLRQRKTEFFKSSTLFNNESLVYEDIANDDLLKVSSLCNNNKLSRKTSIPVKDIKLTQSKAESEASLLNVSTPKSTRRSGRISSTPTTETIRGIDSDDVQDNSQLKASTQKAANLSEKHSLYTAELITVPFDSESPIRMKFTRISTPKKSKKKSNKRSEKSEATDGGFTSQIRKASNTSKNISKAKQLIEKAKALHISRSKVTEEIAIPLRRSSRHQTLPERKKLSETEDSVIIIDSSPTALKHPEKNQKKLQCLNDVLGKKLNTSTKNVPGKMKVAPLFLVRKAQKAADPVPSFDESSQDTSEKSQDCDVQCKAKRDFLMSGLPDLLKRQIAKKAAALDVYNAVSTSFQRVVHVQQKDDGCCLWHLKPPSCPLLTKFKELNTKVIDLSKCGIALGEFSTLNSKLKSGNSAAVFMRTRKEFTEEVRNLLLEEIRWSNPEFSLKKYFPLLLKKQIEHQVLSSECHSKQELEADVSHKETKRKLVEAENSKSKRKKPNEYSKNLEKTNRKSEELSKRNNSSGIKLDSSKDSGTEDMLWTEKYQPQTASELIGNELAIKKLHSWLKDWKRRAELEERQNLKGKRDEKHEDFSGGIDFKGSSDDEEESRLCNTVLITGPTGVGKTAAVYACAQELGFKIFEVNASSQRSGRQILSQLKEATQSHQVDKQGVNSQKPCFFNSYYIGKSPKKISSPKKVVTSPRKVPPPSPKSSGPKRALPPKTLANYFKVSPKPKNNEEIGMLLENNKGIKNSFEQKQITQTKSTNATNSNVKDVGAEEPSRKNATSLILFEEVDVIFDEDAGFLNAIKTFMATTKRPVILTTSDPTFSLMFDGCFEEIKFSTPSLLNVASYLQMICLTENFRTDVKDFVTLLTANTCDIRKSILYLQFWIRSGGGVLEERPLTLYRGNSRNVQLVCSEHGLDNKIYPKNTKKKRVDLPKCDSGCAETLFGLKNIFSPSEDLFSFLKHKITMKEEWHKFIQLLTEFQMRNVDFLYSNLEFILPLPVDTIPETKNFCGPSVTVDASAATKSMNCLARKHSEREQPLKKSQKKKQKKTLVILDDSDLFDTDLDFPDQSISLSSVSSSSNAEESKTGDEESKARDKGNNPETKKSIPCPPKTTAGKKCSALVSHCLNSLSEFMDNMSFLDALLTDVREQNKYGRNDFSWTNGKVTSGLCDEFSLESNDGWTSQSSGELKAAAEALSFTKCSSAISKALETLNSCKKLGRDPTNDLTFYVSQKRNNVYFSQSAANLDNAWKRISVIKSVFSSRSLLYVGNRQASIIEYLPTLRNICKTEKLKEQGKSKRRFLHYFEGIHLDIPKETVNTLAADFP
# Summary of the method: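 HEK293T cells expressing luciferase-tagged ELG1 were co-treated with 5-fluorouridine and compound or DMSO for 16 hr at 37 °C, 5% CO2. Luciferase activity was then read with ONE-Glo after 30 min at room temperature; suppressed signal indicates blocked ELG1 function.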
# [18] = target: Thyrotropin-releasing hormone receptor (Homo sapiens) (UniProt P34981); test: qHTS for Small Molecule Agonists and Allosteric Enhancers of Human TRH Receptor: Validation Screen for Agonists (AID 493127;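 active = calcium activation more than 3 SD above the typical response in the agonist read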;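 also: intracellular calcium rise by fluo-8 fluorescence before TRH EC20 addition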); settings: TRH receptor agonist cell assay; at 2 µM; stronger effect = higher value
# Thyrotropin-releasing hormone receptor (Homo sapiens), sequence (P34981 whole entry, looked up): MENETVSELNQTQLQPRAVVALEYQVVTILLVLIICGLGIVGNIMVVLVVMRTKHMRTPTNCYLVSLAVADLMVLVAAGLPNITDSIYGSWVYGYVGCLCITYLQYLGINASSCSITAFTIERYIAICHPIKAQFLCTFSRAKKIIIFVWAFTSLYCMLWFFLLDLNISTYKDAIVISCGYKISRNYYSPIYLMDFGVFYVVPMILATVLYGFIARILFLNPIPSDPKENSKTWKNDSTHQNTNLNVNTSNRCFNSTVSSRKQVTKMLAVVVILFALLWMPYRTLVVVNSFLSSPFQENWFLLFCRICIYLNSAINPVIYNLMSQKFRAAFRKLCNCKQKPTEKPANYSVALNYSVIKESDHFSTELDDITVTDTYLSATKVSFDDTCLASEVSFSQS
# Summary of the method: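 TRHR-expressing cells were plated overnight in serum-containing medium, then loaded with fluo-8 calcium dye at room temperature for 30 min–1.5 h. After a 10 s baseline, compound was pin-transferred and calcium fluorescence (ex 480/em 530) read kinetically for agonist response.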
# [19] = Nrf2 qHTS screen for inhibitors: Validation (AID 493153; active = well fitted inhibition curve with a large enough effect in the main read-out, with a control signal flat, not every such curve was filed as active); settings: viability change: measured here: cytotoxicity max response
# Summary of the method: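 A549 cells carrying an ARE-driven firefly luciferase reporter, in 5% FBS OPTI-MEM, were treated with compounds in concentration-response for 18-24 h at 37°C. Viability was read by CellTiter-Fluor fluorescence, then Nrf2 activity by luciferase luminescence.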
# [20] = qHTS for Inhibitors of Cell Surface uPA Generation: Validation Assay (AID 493164);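 also: RAW 264.7 macrophage cells exposed to compound for 18 h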
# Summary of the method: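 RAW 264.7, 4000 cells/well, o/n plating; cpd 7-pt 1:5 dilution 2.45 nM–38.3 uM final; 18 h, 37 C/5% CO2; ATP-Lite, 5 s luminescence exposure.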
# [21] = target: Galactokinase (Homo sapiens) (UniProt P51570); test: qHTS Validation Assay for Inhibitors of Human Galactokinase (GALK) (AID 493189)
# Summary of the method: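 GALK (5 nM) with 35 uM ATP and 100 uM galactose in HEPES pH8.0, MgCl2, NaCl, DTT, BSA; 1 h at room temperature. Residual ATP read by Kinase-Glo Plus luminescence after 10 min.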
# [22] = Validation screen for small molecules that induce DNA re-replication in SW480 colon adenocarcinoma cells (AID 504364)
# Summary of the method: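 SW480 cells seeded at 250 per well were exposed to compound or DMSO for 48 hr at 37 C, 5% CO2, then stained with Hoechst for 40 min. DNA content per nucleus was imaged (405 nm ex, 500-530 nm em).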
# [23] = target: Peptidyl-prolyl cis-trans isomerase NIMA-interacting 1 (Homo sapiens) (UniProt Q13526); test: qHTS Validation Assay to Find Inhibitors of Pin1 (AID 504536; active = well fitted inhibition curve with a large enough effect in the polarisation, with a control signal flat, not every such curve was filed as active; the % refers to the polarisation)
# Peptidyl-prolyl cis-trans isomerase NIMA-interacting 1 (Homo sapiens), sequence (Q13526 whole entry, looked up): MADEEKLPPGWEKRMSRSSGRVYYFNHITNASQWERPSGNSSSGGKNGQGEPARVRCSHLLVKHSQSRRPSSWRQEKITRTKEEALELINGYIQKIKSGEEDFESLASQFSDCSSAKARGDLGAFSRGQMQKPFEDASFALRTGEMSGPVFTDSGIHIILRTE
# Summary of the method: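 Fluorescence polarization competition: compounds (titration) displace HiFluor-488-labeled Pin1-1b peptide from Pin1 (0.3 uM final) in pH 7.5 HEPES buffer with DTT, 10 min at room temperature; %Activity normalized to no-enzyme wells, curves fitted.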
# [24] = target: Phosphoglycerate kinase, glycosomal (Trypanosoma brucei brucei) (UniProt P07378); test: qHTS Validation Assay to Find Inhibitors of Phosphoglycerate Kinase (AID 504547)
# Summary of the method: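 Inhibition of the enzyme is judged by a Kinase-Glo Plus luminescent signal following a one-hour incubation at room temperature. Because 1,3-BPG is unstable, it is made in situ by GAPDH at 100nM final; no-PGK wells define the baseline.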
# [25] = target: phosphoglycerate mutase (Leishmania major) (UniProt Q4Q090); test: qHTS Validation Assay to Find Inhibitors of Phosphoglycerate Mutase (AID 504548)
# Summary of the method: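 Lm PGAM 1.25nM final; 100 mM TEA pH 7.6, 5 mM MgCl2, 0.01% Tween-20; 45 min RT; Kinase-GloPlus, 10 min; end-point luminescence. Enzyme-free wells as negative controls.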
# [26] = target: Ubiquitin carboxyl-terminal hydrolase 1 (Homo sapiens) (UniProt O94782); test: Inhibitors of USP1/UAF1: Pilot qHTS (AID 504865);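 also: rhodamine fluorescence freed from ubiquitin-rhodamine substrate followed over time; top concentration of the series differs between compounds; nearly all actives have a fitted effect of over 35% in size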
# Ubiquitin carboxyl-terminal hydrolase 1 (Homo sapiens), sequence (O94782 whole entry, looked up): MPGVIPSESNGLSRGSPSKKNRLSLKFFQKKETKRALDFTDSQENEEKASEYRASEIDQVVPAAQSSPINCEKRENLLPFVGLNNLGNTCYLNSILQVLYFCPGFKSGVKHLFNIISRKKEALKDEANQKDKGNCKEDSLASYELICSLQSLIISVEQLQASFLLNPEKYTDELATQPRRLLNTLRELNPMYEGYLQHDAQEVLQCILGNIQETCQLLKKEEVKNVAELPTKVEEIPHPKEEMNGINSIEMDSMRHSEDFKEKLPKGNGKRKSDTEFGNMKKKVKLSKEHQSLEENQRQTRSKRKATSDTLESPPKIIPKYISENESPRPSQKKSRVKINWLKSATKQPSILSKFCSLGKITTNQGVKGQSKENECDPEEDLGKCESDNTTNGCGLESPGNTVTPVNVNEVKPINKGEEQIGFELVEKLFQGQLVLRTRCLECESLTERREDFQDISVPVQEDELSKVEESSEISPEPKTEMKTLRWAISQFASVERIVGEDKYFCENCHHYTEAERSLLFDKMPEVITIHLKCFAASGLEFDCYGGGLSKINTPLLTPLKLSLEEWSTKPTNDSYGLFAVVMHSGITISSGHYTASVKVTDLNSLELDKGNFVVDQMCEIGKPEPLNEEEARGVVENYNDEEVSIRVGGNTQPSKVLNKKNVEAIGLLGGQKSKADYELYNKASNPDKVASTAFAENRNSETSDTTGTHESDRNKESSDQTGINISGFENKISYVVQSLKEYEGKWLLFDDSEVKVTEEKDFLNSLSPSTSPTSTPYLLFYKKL
# Summary of the method: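 USP1/UAF1 complex (1nM) preincubated with compound 15 min at room temperature, then Ub-Rho substrate (150nM final) added. Fluorescence read kinetically at 480/540 nm, 6 reads every 60 seconds. Buffer: 50mM HEPES pH 7.8, 0.5mM EDTA, 0.1 mg/ml BSA, 1mM TCEP, 0.01% Tween-20.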
# [27] = target: Voltage-gated inwardly rectifying potassium channel KCNH2 (Homo sapiens) (UniProt Q12809); test: qHTS Assay for Small Molecule Inhibitors of the Human hERG Channel Activity (AID 588834);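 also: potency is read from the fitted curve at half-maximal effect; lower thallium flux fluorescence means stronger hERG block; nearly all actives have a fitted effect of over 50% in size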
# Summary of the method: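 U2OS cells transduced with hERG via BacMam (MOI ~100), plated 2000/well, loaded with FluxOR thallium dye, compound ~10 min, then stimulation buffer; fluorescence decrease read kinetically; AC50 from Hill fits.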
# [28] = target: Glutaminase kidney isoform, mitochondrial (Homo sapiens) (UniProt O94925); test: qHTS for Inhibitors of Glutaminase (GLS): LOPAC Validation (AID 624146); also: potency is read from the fitted curve at half-maximal effect; nearly all actives have a fitted effect of over 60% in size
# Summary of the method: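 Human kidney-isoform GLS in 45 mM KH2PO4 pH 8.2, 0.02% Tween-20, with compound, started with 1mM L-Glutamine (added stock). Glutamate oxidase/HRP/Amplex red coupled fluorescence read at start and after 30 min at RT.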
compound,measurement,setting,value
Oc1cc2c(c(Cl)c1O)CCNCC2c1ccccc1 (centres undefined),outcome,[1],inactive
same,Potency,[2],inactive
same,Potency,[3],inactive
same,Potency,[4],inactive
same,outcome,[5],inactive
same,outcome,[6],inactive
same,Potency,[7],inactive
same,Potency,[8],inactive
same,Potency,[9],inactive
same,outcome,[10],inactive
same,outcome,[11],inactive
same,outcome,[12],inactive
same,Potency,[13],inactive
same,Potency,[14],inactive
same,outcome,[15],inactive
same,Potency,[16],inactive
same,Potency,[17],inactive
same,activation,[18],2.25% (inactive)
same,outcome,[19],inactive
same,viability change,[19],-3.92%
same,outcome,[20],inactive
same,outcome,[21],inactive
same,outcome,[22],inactive
same,Potency,[23],inactive
same,Potency,[24],inactive
same,outcome,[25],inactive
same,Potency,[26],inactive
same,Potency,[27],2820 nM (active)
same,Potency,[28],1120 nM (active)
